Laboratory results taken from PubChem BioAssay (NCATS).
Results filed as inconclusive are left out. Where a call stands in place of a potency, no number is given. Calls of active or inactive are those of the source. Calls follow the shape of the dose curve; as a rule, active = well fitted cell-killing curve with a large enough effect; inconclusive = small, poorly fitted or top-dose-only effect, or effect the other way; inactive = no such curve, though single readings can be large or run the other way.

test: Quantitative High-Throughput drug screen in 47 multiple myeloma cell lines against the NCATS MIPE library collection: OCIMY1_PLB cell viability assay (AID 1918979); conditions: OCI-MY1 myeloma viability, CellTiter-Glo ATP, 48 h; series mostly up to 45.8 µM; also: nearly all actives have a fitted effect of over 35% in size
In short: (§1)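 Inhibition of viability over 48 h was scored by ATP content (CellTiter-Glo) in 500-cell wells. Zero and full viability were defined by media-only and DMSO-only wells.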
Potency is read from the fitted curve at half-maximal effect.

Row | Structure (SMILES) | Potency
1 | CC(N[C@H]1C[C@H]1c1ccccc1)c1ccc2c(c1)OCCO2 (stereo partly drawn) | inactive
2 | CC(=Cc1csc(C)n1)[C@@H]1C[C@H]2O[C@]2(C)CCC[C@H](C)[C@@H](O)[C@@H](C)C(=O)C(C)(C)[C@@H](O)CC(=O)O1 | inactive
3 | O=c1cccc2n1CC1CNC[C@H]2C1 | inactive
4 | Cc1c(N)nc([C@H](CC(N)=O)NC[C@@H](N)C(N)=O)nc1C(=O)N[C@H](C(=O)N[C@@H](C)[C@H](O)[C@@H](C)C(=O)N[C@@H](C(=O)NCCc1nc(-c2nc(C(=O)NCCC[S+](C)C)cs2)cs1)[C@@H](C)O)C(O[C@H]1O[C@H](CO)[C@H](O)[C@@H](O)[C@@H]1O[C@H]1O[C@H](CO)[C@@H](O)[C@H](OC(N)=O)[C@H]1O)c1cnc[nH]1 (stereo partly drawn) | 13.2 µM (active)
5 | NC1CC1c1ccccc1 (stereo not drawn) | inactive
6 | CC(C)(O)C(=O)Nc1ccc([N+](=O)[O-])c(C(F)(F)F)c1 | inactive
7 | CCOC(=O)c1cncn1[C@H](C)c1ccccc1 | inactive
8 | C[C@](O)(COc1ccc(C#N)cc1)C(=O)Nc1ccc(C#N)c(C(F)(F)F)c1 | inactive
9 | CC(O)=C(C#N)C(=O)Nc1cc(Br)ccc1Br | inactive
10 | CCN(CC)C(=O)c1ccc(C2=CC3(CCNCC3)Oc3cccc(O)c32)cc1 | inactive
11 | C#CC1(O)CCC2C3CCC4=CC(=O)CCC4(C)C3CCC21C (stereo not drawn) | inactive
12 | C[C@]12CC[C@@H]3[C@@H](CCC4=CC(=O)CC[C@@H]43)[C@@H]1CC[C@@H]2OC(=O)CCc1ccccc1 | inactive
13 | CCOP(=O)(OCC)C(C)NC(=O)N(CCCl)N=O (stereo not drawn) | inactive
14 | CCC(=O)OC1CCC2C3CCC4=CC(=O)CC[C@@]4(C)C3CC[C@]12C (stereo partly drawn) | inactive
15 | CC(=O)N(C)c1cccc(-c2ccnc3c(C(=O)c4cccs4)cnn23)c1 | inactive
16 | COc1ccc2c(c1)CN(C)CC2c1ccc(Cl)c(Cl)c1 (stereo not drawn) | inactive
17 | c1ccc(CCCN2CCN(CCOC(c3ccccc3)c3ccccc3)CC2)cc1 | 23.5 µM (active)
18 | O=C(O)CNC(=O)c1c(O)c2ccccc2n(Cc2ccccc2)c1=O | inactive
19 | CN(C)NC(=O)CCC(=O)O | inactive

Row | Structure (SMILES) | Potency
20 | CCOC(=O)c1c(C(C#N)=CN)c2ccc(Cl)c(Cl)c2n1C | inactive
21 | O=C(Oc1ccc([N+](=O)[O-])cc1)N1CCC(C(O)(c2ccc3c(c2)OCO3)c2ccc3c(c2)OCO3)CC1 | inactive
22 | CN(C)[C@@H]1C(=O)C(C(N)=O)=C(O)[C@@]2(O)C(=O)C3=C(O)c4c(O)cccc4[C@@](C)(O)[C@H]3[C@H](O)[C@@H]12 | inactive
23 | NC1=NC(=O)N2CC12 (stereo not drawn) | inactive
24 | CC(C)N(CCNC(=O)CN1CCCC1=O)C(C)C | inactive
25 | COc1cc([C@@H]2c3cc4c(cc3[C@@H](O)C3COC(=O)C32)OCO4)cc(OC)c1O (stereo partly drawn) | 0.0418 µM (active)
26 | CCCN1CCO[C@@H]2c3cc(O)ccc3OC[C@@H]21 | inactive
27 | CC[C@@H](C(N)=O)N1CCCC1=O | inactive
28 | C#C[C@]1(O)C=C[C@@H]2[C@@H]3CCC4=CC(=O)CC[C@@H]4[C@H]3CC[C@@]21CC | inactive
29 | C[C@]12CC[C@H](O)CC1=CC[C@H]1[C@H]3CCC(=O)[C@@]3(C)CC[C@@H]12 | inactive
30 | O=C1C=CC[C@@H]2[C@H]3CCCN4CCC[C@@H](CN12)[C@@H]34 | inactive
31 | CC1(N2CCC(n3c([C@@H]4CCCNC4)nc4ccccc43)CC2)CCCCCCC1 | 20.9 µM (active)
32 | CCNC(=O)CC1N=C(c2ccc(Cl)cc2)c2cc(OC)ccc2-n2c(C)nnc21 (stereo not drawn) | 18.7 µM (active)
33 | CC(=CCCC1=CCC(C2=CC(=O)OC2O)OC1O)CCC1=C(C)CCCC1(C)C (stereo not drawn) | inactive
34 | C[C@@H]1CC[C@@]2(OC1)O[C@H]1C[C@H]3[C@@H]4CC=C5C[C@@H](O[C@@H]6O[C@H](CO)[C@@H](O[C@@H]7O[C@@H](C)[C@H](O)[C@@H](O)[C@@H]7O)[C@H](O)[C@@H]6O[C@@H]6O[C@@H](C)[C@H](O)[C@@H](O)[C@@H]6O)CC[C@]5(C)[C@@H]4CC[C@]3(C)[C@@H]1[C@H]2C | 1.66 µM (active)
35 | COc1ccc2c(c1)[C@]13CCCCC1C(C2)N(C)CC3 (stereo partly drawn) | inactive
36 | C[C@]12Cc3cn[nH]c3C[C@@H]1CC[C@@H]1[C@H]2CC[C@@]2(C)[C@H]1CC[C@]2(C)O | inactive
37 | C[C@]12CCC(=O)C(O)=C1CC[C@@H]1[C@H]3CCC(=O)[C@@]3(C)CC[C@@H]12 | inactive
38 | CC(C)[C@H]1C(=O)N[C@H](CO)Cc2c[nH]c3cccc(c23)N1C | inactive

test: Quantitative High-Throughput drug screen in 47 multiple myeloma cell lines against the NCATS MIPE library collection: MM1S_ATCC cell viability assay (AID 1918980); conditions: MM1S myeloma viability, CellTiter-Glo ATP luminescence, 48 h; series mostly up to 45.8 µM; also: nearly all actives have a fitted effect of over 45% in size
In short: as §1

Row | Structure (SMILES) | Potency
39 | CC(=Cc1csc(C)n1)[C@@H]1C[C@H]2O[C@]2(C)CCC[C@H](C)[C@@H](O)[C@@H](C)C(=O)C(C)(C)[C@@H](O)CC(=O)O1 | inactive
40 | O=c1cccc2n1CC1CNC[C@H]2C1 | 10.5 µM (active)
41 | Cc1c(N)nc([C@H](CC(N)=O)NC[C@@H](N)C(N)=O)nc1C(=O)N[C@H](C(=O)N[C@@H](C)[C@H](O)[C@@H](C)C(=O)N[C@@H](C(=O)NCCc1nc(-c2nc(C(=O)NCCC[S+](C)C)cs2)cs1)[C@@H](C)O)C(O[C@H]1O[C@H](CO)[C@H](O)[C@@H](O)[C@@H]1O[C@H]1O[C@H](CO)[C@@H](O)[C@H](OC(N)=O)[C@H]1O)c1cnc[nH]1 (stereo partly drawn) | 20.9 µM (active)
42 | NC1CC1c1ccccc1 (stereo not drawn) | inactive
43 | CC(C)(O)C(=O)Nc1ccc([N+](=O)[O-])c(C(F)(F)F)c1 | 9.35 µM (active)
44 | CC(O)=C(C#N)C(=O)Nc1cc(Br)ccc1Br | 20.9 µM (active)
45 | C#CC1(O)CCC2C3CCC4=CC(=O)CCC4(C)C3CCC21C (stereo not drawn) | inactive
46 | C[C@]12CC[C@@H]3[C@@H](CCC4=CC(=O)CC[C@@H]43)[C@@H]1CC[C@@H]2OC(=O)CCc1ccccc1 | inactive
47 | COc1ccc2c(c1)CN(C)CC2c1ccc(Cl)c(Cl)c1 (stereo not drawn) | 0.0833 µM (active)
48 | CCOC(=O)c1c(C(C#N)=CN)c2ccc(Cl)c(Cl)c2n1C | 23.5 µM (active)
49 | CN(C)[C@@H]1C(=O)C(C(N)=O)=C(O)[C@@]2(O)C(=O)C3=C(O)c4c(O)cccc4[C@@](C)(O)[C@H]3[C@H](O)[C@@H]12 | 5.9 µM (active)
50 | NC1=NC(=O)N2CC12 (stereo not drawn) | inactive
51 | COc1cc([C@@H]2c3cc4c(cc3[C@@H](O)C3COC(=O)C32)OCO4)cc(OC)c1O (stereo partly drawn) | 0.187 µM (active)
52 | CCCN1CCO[C@@H]2c3cc(O)ccc3OC[C@@H]21 | 14.8 µM (active)
53 | C#C[C@]1(O)C=C[C@@H]2[C@@H]3CCC4=CC(=O)CC[C@@H]4[C@H]3CC[C@@]21CC | inactive
54 | O=C1C=CC[C@@H]2[C@H]3CCCN4CCC[C@@H](CN12)[C@@H]34 | 20.9 µM (active)
55 | CC1(N2CCC(n3c([C@@H]4CCCNC4)nc4ccccc43)CC2)CCCCCCC1 | 4.69 µM (active)
56 | CCNC(=O)CC1N=C(c2ccc(Cl)cc2)c2cc(OC)ccc2-n2c(C)nnc21 (stereo not drawn) | 11.8 µM (active)
57 | CC(=CCCC1=CCC(C2=CC(=O)OC2O)OC1O)CCC1=C(C)CCCC1(C)C (stereo not drawn) | 20.9 µM (active)
58 | C[C@]12Cc3cn[nH]c3C[C@@H]1CC[C@@H]1[C@H]2CC[C@@]2(C)[C@H]1CC[C@]2(C)O | inactive
